From PubChem BioAssay
Activity calls are given as the source filed them.

Experiments:
[1] = small molecules captured by biotinylated probe aFSTL3 – biochemical, small-molecule microarray, fluorescence 635/667, stem cell growth factor project, primary screen (AID 1064); conditions: higher = more signal;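 also: measures binding of the biotinylated anti-FSTL3 antibody to printed compounds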
[2] = binders from COS7 lysate, DM2A8 probe, primary screen, torsin A project, cell lysate, small-molecule microarray, fluorescence 635/667 (AID 1065); conditions: higher = more signal, COS7 lysate expressing mutant human TOR1A
[3] = small molecules captured by biotinylated probe aFGF2 – biochemical, small-molecule microarray, fluorescence 635/667, stem cell growth factor project, primary screen (AID 1067); conditions: higher = more signal;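 also: measures binding of biotinylated aFGF2 protein to printed compounds on slides; z-score merges feature fluorescence and signal-to-noise across triplicate slides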
[4] = small molecules captured by biotinylated probe aFGF10 – biochemical, small-molecule microarray, fluorescence 635/667, stem cell growth factor project, primary screen (AID 1071); conditions: higher = more signal;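 also: score merges 667 nm spot intensity and signal to noise from triplicate slides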
[5] = target: Neurogenic locus notch homolog protein 2 (Homo sapiens) (UniProt Q04721); assay: small molecules binding Notch2 protein – biochemical, small-molecule microarray, 635 nm fluorescence, stem cell growth factors, primary screen (AID 1073); conditions: higher = more signal
[6] = target: Pro-neuregulin-1, membrane-bound isoform (Homo sapiens) (UniProt Q02297); assay: small molecules binding neuregulin-1 protein – biochemical, small-molecule microarray, fluorescence 635/667, psychiatric disease protein project, primary screen (AID 1075); conditions: NRG1 binding, 635 nm fluorescence, higher = more signal;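 also: score combines 667 nm spot fluorescence with signal to noise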
[7] = system: Neuregulin-1 EGF-like domain; assay: small molecules binding NRG1 EGF domain – biochemical, small-molecule microarray, 635 nm fluorescence, primary screen (AID 1081); conditions: higher = more signal;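 also: binding of the protein to compounds printed on small-molecule microarray slides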
[8] = FRG1 expression reporter modulators in myotubes – cell-based, C2C12 myotubes, firefly/Renilla luciferase, luminescence, FRG1 inhibition for FSHD, primary screen (AID 1084); conditions: FRG1 promoter luciferase, higher = more signal, called active from +8 up or from −8 down
[9] = small molecules captured by biotinylated probe aFST – biochemical, small-molecule microarray, fluorescence 635/667, stem cell growth factor project, primary screen (AID 1086); conditions: higher = more signal;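 also: score merges 667 nm fluorescence with signal-to-noise of each printed compound spot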
[10] = binders of probe aHhip on microarray, primary screen, stem cell growth factor project, biochemical, small-molecule microarray, fluorescence 635/667 (AID 1087); conditions: higher = more signal;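 also: score merges spot fluorescence at 667nm with spot signal to noise ratio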
[11] = system: PRMT1 (protein arginine N-methyltransferase 1); assay: small molecules binding arginine methyltransferase PRMT1 – biochemical, small-molecule microarray, 635 nm fluorescence, primary screen (AID 1088); conditions: higher = more signal;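 also: binding of Prmt1 protein to compounds spotted on small-molecule microarray slides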
[12] = growth effects on S. cerevisiae YJM789 – YJM789 clinical isolate, OD600, 24 h, basal, primary screen (AID 1089); conditions: higher = more signal, called active from +8 up or from −8 down;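 also: growth of clinical yeast isolate S. cerevisiae YJM 789 seeded 1000 cells per well; test concentration not given here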
[13] = S. pombe growth modifiers, basal conditions – strain 972, OD600, 24 h, no modulator, primary screen (AID 1090);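 also: basal condition with compound alone and no growth modifier present; test concentration not given here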; conditions: S. pombe 972 growth, higher = more signal, called active from +8 up or from −8 down
[14] = budding yeast growth modifiers under rapamycin – strain BY4716, OD600, 96 h, primary screen (AID 1091); also: test concentration not given here; conditions: S. cerevisiae BY4716 + rapamycin, higher = more signal, called active from +8 up or from −8 down
[15] = target: Torsin-1A-interacting protein 2 (Homo sapiens) (UniProt Q8NFQ8); assay: small molecules binding lysate-expressed LULL1 – cell lysate, human LULL1 lysate, 635/667 nm fluorescence, primary screen (AID 1092); conditions: small-molecule microarray, hLULL1 lysate binding, 635 nm fluorescence; higher = more signal;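 also: probe is lysate of COS7 cells overexpressing human LULL1; score merges per-feature 667 nm fluorescence with signal-to-noise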
[16] = optical density change of DRC41 E. coli – strain DRC41, OD650, 24 h, E. coli filamentation project, primary screen (AID 1093);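 also: MC1000 strain lacking acrAB efflux and sulA so SOS filamentation is blocked; test concentration not given here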; conditions: E. coli DRC41 growth, higher = more signal, called active from +8 up or from −8 down
[17] = probe aLefty2 binding to arrayed compounds – biochemical, biotinylated probe, 635/667 nm fluorescence, primary screen (AID 1094); conditions: small-molecule microarray, higher = more signal;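 also: score merges spot fluorescence near 667 nm with spot signal-to-noise ratio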
[18] = system: Noggin (protein binding on small-molecule microarray); assay: small molecules binding Noggin protein – biochemical, 635/667 nm fluorescence, primary screen (AID 1095); conditions: 635 nm fluorescence, higher = more signal;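 also: score merges 667 nm feature fluorescence with signal to noise over triplicate slides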
[19] = target: Neurogenic locus notch homolog protein 3 (Homo sapiens) (UniProt Q9UM47); assay: small molecules binding NOTCH3 protein – biochemical, 635/667 nm fluorescence, primary screen (AID 1096); conditions: small-molecule microarray, 635 nm fluorescence, higher = more signal
[20] = probe aEGFR binding to arrayed compounds – biochemical, biotinylated probe, 635/667 nm fluorescence, primary screen (AID 1097); conditions: small-molecule microarray, higher = more signal;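 also: probe is a biotinylated anti-EGFR antibody binding compounds printed on slides; score combines fluorescence near 667 nm and signal to noise of each spot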

Chain of Pro-neuregulin-1, membrane-bound isoform (Homo sapiens) (Q02297 whole entry, looked up, the tested form may be a part, canonical isoform): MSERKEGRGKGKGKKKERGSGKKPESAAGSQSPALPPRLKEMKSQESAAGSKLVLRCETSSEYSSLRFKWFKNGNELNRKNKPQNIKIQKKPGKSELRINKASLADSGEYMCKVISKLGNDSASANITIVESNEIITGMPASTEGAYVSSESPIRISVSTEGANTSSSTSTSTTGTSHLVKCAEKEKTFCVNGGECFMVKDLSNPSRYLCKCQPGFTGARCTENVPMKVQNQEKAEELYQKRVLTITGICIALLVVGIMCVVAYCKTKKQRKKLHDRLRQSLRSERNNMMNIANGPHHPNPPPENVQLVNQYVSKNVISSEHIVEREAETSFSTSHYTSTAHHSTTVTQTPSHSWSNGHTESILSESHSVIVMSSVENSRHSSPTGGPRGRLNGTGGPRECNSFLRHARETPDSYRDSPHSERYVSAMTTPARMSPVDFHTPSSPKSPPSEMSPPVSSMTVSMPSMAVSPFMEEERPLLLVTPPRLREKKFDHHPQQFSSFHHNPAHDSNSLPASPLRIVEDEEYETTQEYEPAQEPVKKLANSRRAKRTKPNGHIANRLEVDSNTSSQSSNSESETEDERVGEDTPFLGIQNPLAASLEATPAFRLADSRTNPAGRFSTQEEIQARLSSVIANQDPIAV
Chain of Torsin-1A-interacting protein 2 (Homo sapiens) (Q8NFQ8 whole entry, looked up): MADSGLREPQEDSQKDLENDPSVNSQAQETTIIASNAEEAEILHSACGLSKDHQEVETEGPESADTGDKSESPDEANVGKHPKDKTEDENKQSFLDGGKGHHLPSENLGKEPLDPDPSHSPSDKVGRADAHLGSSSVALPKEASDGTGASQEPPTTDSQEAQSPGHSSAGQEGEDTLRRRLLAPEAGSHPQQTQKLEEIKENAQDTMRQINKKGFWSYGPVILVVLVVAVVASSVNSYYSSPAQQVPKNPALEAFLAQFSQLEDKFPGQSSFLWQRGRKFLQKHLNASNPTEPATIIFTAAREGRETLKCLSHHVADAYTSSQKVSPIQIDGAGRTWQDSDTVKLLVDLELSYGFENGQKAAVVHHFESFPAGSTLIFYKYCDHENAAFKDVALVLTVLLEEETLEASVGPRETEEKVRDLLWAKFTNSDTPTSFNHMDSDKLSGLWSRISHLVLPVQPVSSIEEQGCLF
Chain of Neurogenic locus notch homolog protein 2 (Homo sapiens) (Q04721 whole entry, looked up, canonical isoform): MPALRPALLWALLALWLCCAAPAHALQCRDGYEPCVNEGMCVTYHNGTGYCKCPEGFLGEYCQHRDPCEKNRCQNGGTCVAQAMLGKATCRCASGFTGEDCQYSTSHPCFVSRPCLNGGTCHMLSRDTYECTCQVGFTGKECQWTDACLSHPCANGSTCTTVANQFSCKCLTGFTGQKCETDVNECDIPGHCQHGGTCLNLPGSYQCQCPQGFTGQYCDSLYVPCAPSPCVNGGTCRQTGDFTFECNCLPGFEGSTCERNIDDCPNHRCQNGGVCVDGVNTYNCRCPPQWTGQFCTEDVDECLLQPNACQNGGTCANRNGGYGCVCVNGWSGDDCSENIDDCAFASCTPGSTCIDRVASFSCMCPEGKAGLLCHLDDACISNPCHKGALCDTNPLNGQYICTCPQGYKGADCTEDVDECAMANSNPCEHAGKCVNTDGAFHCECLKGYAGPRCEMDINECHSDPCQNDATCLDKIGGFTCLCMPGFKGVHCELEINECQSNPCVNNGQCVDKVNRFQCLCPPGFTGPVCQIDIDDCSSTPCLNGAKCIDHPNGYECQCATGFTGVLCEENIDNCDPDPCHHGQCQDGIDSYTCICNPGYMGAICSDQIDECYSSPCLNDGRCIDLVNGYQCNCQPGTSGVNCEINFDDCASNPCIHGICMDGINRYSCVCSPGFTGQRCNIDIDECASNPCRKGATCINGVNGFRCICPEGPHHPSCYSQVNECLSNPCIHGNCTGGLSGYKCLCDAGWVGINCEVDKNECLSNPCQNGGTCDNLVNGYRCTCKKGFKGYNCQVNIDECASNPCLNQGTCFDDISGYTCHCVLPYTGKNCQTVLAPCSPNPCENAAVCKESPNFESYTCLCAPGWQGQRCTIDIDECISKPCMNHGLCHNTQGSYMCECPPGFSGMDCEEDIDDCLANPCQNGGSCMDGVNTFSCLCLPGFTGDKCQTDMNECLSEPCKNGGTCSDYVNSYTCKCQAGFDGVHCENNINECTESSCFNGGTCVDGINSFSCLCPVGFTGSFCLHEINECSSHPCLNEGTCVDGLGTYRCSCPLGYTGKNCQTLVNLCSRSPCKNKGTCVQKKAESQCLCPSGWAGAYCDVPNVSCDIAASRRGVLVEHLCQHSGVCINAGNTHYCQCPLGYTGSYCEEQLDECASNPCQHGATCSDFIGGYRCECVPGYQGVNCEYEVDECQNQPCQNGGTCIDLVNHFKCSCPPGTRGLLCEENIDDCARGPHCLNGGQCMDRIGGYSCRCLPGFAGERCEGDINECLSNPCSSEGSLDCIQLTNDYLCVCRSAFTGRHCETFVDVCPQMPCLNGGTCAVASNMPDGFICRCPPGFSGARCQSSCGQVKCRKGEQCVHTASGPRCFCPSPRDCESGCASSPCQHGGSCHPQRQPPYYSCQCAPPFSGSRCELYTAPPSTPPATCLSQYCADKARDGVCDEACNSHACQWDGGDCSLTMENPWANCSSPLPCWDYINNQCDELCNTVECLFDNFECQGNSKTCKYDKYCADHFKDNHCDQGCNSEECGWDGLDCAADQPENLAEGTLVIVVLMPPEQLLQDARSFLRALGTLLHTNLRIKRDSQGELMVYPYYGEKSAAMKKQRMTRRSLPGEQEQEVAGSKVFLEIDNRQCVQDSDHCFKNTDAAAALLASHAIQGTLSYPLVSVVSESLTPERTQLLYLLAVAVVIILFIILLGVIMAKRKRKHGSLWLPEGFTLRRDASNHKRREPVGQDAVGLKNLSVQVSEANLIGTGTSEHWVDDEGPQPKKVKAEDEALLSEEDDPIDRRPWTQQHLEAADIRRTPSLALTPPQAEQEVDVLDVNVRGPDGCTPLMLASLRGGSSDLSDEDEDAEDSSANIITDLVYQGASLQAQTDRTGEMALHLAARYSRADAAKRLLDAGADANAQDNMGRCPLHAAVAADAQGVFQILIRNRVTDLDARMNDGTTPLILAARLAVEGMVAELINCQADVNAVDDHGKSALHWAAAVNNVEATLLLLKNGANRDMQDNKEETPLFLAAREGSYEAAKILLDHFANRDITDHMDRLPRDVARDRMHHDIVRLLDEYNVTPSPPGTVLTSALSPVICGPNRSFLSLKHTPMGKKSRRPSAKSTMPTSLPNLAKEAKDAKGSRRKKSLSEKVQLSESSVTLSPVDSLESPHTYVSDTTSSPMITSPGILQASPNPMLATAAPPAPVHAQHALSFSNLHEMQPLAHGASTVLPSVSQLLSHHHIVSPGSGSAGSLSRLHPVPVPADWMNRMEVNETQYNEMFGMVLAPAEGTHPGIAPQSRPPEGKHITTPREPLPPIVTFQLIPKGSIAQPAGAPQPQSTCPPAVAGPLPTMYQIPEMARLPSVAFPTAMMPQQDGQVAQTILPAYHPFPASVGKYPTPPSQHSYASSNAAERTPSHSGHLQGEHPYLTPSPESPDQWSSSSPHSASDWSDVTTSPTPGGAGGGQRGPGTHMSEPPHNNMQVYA

Structure (SMILES) | composite z-score [1] | composite z-score [2] | composite z-score [3] | composite z-score [4] | composite z-score [5] | composite z-score [6] | composite z-score [7] | z-score [8] | composite z-score [9] | composite z-score [10] | composite z-score [11] | z-score [12] | z-score [13] | z-score [14] | composite z-score [15] | z-score [16] | composite z-score [17] | composite z-score [18] | composite z-score [19] | composite z-score [20]
[N-]=[N+]=Nc1ccccc1C[C@]1(C(=O)NCC(O)CO)N=C(c2ccc(OCCCO)cc2)O[C@H]1c1ccccc1N=[N+]=[N-] (stereo not given in full) | 0.722 | 0.0264 | 0.056 | 0.33 | 0.379 | 1.45 | 0.753 | -0.516 (inactive) | 0.375 | -0.0994 | -0.918 | 0.637 (inactive) | -0.824 (inactive) | 0.0558 (inactive) | 2.98 | 0.774 (inactive) | 0.334 | -0.609 | 0.203 | 0.383
COC(=O)[C@@]1(Cc2ccc(OC)cc2)[C@H]2c3cc(C(=O)N4CCCC4)n(Cc4ccsc4Br)c3C[C@H]2CN1C(=O)c1ccccc1 | 0.588 | -0.594 | -0.1 | 0.188 | 1.6 | 1.68 | 1.08 | 3.4 (inactive) | 1.37 | -0.367 | -0.356 | -0.168 (inactive) | 0.0021 (inactive) | -0.887 (inactive) | 2.91 | -0.29 (inactive) | 0.498 | -0.0969 | 0.855 | 0.122
CC1CC/C=C\[C@H]2OC34C=CCN(C(C)(C)C)C(=O)[C@H]3N(CCCCCCO)C(=O)[C@@H]4C2C(=O)O1 (stereo not given in full) | 0.237 | -0.153 | -0.149 | 0.0097 | -0.945 | 0.866 | 1.13 | -1.09 (inactive) | -0.222 | -0.0994 | -0.005 | -0.242 (inactive) | -0.357 (inactive) | -0.19 (inactive) | 1.4 | -0.31 (inactive) | -0.183 | -0.597 | 0.0452 | -0.371
CCOC1=C2C(CN(S(=O)(=O)c3ccc(C)cc3)C2c2ccc(C)cc2)C2C(=O)N(c3ccccc3)C(=O)C2C1 (stereo not given) | -0.208 | -0.155 | -0.0074 | 0.347 | 1.25 | 0.752 | 1.03 | -0.62 (inactive) | 0.585 | -0.0618 | 0.952 | 0.218 (inactive) | 1.86 (inactive) | 0.852 (inactive) | 1.96 | 0.0696 (inactive) | -0.0515 | 0.257 | 0.875 | 0.0414
C=CCC(OC(C)=O)[C@@H]1[C@@H](N(Cc2ccc(-c3ccccc3)cc2)C(=O)Cc2ccc(F)cc2)c2cc(OCCCO)ccc2N1C(=O)c1ccc(-c2ccccc2)cc1 (stereo not given in full) | 0.124 | 0.143 | -0.0145 | -0.0694 | -0.305 | -0.23 | -0.937 | -0.432 (inactive) | 0.0621 | -0.0994 | -0.838 | -2.19 (inactive) | -0.379 (inactive) | -0.694 (inactive) | -0.404 | 0.996 (inactive) | 0.0631 | -0.237 | -0.239 | -0.0372
